Among the test systems are HCT-15 colon; HT29 colon; SNB-75 CNS; SNB-19 CNS; U251 CNS; PC-3 prostate; SK-MEL-5 melanoma; UACC-62 melanoma; LOX IMVI melanoma; SK-MEL-28 melanoma; SK-MEL-2 melanoma; EKVX NSCLC; SN12C renal; UO-31 renal; TK-10 renal; ACHN renal; CAKI-1 renal; A498 renal; CCRF-CEM leukemia; MOLT-4 leukemia.
Assay in all cases: NCI-60 one-dose screen, 48 h (100 = growth as untreated, 0 = no growth, -100 = all killed)
Details in all cases: 10 µM unless noted

Compounds without any hit were thinned out: in the full panel of roughly 83,000, 20% have a hit.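 48-hour exposure, single concentration, 96-well plates; percent growth endpoint where 0 means no net growth. Active: below 10.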 Values without a mark were called inactive. Calls of active or inactive are those of the source.

For `O=c1oc2c(cnc3ccccc32)cc1-c1ccsc1`, the growth in the experiment with HCT-15 colon was 107%; in the experiment on HT29 colon it was 113%; in the experiment on SNB-75 CNS, 89%; in the experiment with SNB-19 CNS, 94.6%; with U251 CNS it was 93.3%; in the experiment on PC-3 prostate, 90.5%. For the same molecule, the growth in the experiment with SK-MEL-5 melanoma is 96.8%; with UACC-62 melanoma it was 94.8%; with LOX IMVI melanoma it was 99.3%; with SK-MEL-28 melanoma it was 106%; with SK-MEL-2 melanoma, 106%; in the experiment with EKVX NSCLC, 95%. For the same molecule, the growth in the experiment with SN12C renal is 95.1%; in the experiment on UO-31 renal it was 79.3%; in the experiment with TK-10 renal, 123%; in the experiment on ACHN renal, 93.9%; in the experiment with CAKI-1 renal, 84.5%; with A498 renal it was 107%. The growth in the experiment on CCRF-CEM leukemia is 94.6%; in the experiment with MOLT-4 leukemia, 96%.

On to `CNc1nc(S(=O)c2ccc(C#N)cc2)nc2ccccc12` (stereo not given), for which the growth was 81% in the experiment on HCT-15 colon; 81.8% with HT29 colon; 60.5% with SNB-75 CNS; 90.8% with SNB-19 CNS; 83.1% with U251 CNS; 89.2% in the experiment on PC-3 prostate. The growth in the experiment with SK-MEL-5 melanoma was 83.6%; with UACC-62 melanoma it was 81%; in the experiment with LOX IMVI melanoma, 76.5%; in the experiment with SK-MEL-28 melanoma, 94.4%; with SK-MEL-2 melanoma it was 105%; in the experiment with EKVX NSCLC, 82.2%. In addition, the growth in the experiment with SN12C renal was 68.9%; in the experiment on UO-31 renal, 60.2%; in the experiment with TK-10 renal, 109%; in the experiment with ACHN renal, 41.8%; with CAKI-1 renal, 39.9%; in the experiment on A498 renal, 86%. In addition, the growth is 32.2% with CCRF-CEM leukemia and 68.6% in the experiment on MOLT-4 leukemia.

`CN1C(=O)N(C)C2Nn3c(s/c(=C\c4ccc(C(F)(F)F)cc4)c3=O)=NC21` (stereo not given): the growth was 93.9% with HCT-15 colon; 109% with HT29 colon; 82.2% in the experiment with SNB-75 CNS; 95.2% with SNB-19 CNS; 93.2% with U251 CNS; 104% with PC-3 prostate. Also, the growth in the experiment on SK-MEL-5 melanoma is 99.5%; in the experiment on UACC-62 melanoma, 89.7%; with LOX IMVI melanoma it was 95.7%; in the experiment with SK-MEL-28 melanoma, 103%; in the experiment with SK-MEL-2 melanoma, 115%; with EKVX NSCLC, 100%. Moreover, the growth with SN12C renal was 100%; with UO-31 renal, 82.3%; with TK-10 renal it was 106%; in the experiment on ACHN renal, 105%; in the experiment on CAKI-1 renal it was 82.7%; in the experiment with A498 renal it was 109%. The growth is 101% with CCRF-CEM leukemia and 106% with MOLT-4 leukemia.

Regarding `COC(=O)/C(CCC=C(C)C)=C1\[C@@H](OC(C)=O)C[C@@]2(C)[C@H]1C[C@@H](O)[C@H]1[C@@]3(C)CC[C@H](NCCN)[C@@H](C)[C@@H]3CC[C@@]12C`, the growth is 55% in the experiment with HCT-15 colon; 33.5% in the experiment with HT29 colon; 73% with SNB-75 CNS; 95.1% with SNB-19 CNS; 69.1% in the experiment on U251 CNS; 59.6% with PC-3 prostate. Further, the growth is 88.3% in the experiment on SK-MEL-5 melanoma; 89.5% in the experiment on UACC-62 melanoma; 84.5% with LOX IMVI melanoma; 89.2% with SK-MEL-28 melanoma; 92.6% with SK-MEL-2 melanoma; 82.2% in the experiment with EKVX NSCLC. Besides, the growth was 81.2% in the experiment with SN12C renal; 69.4% in the experiment with UO-31 renal; 101% in the experiment on TK-10 renal; 99.6% in the experiment with ACHN renal; 88.3% in the experiment with CAKI-1 renal; 94.4% in the experiment with A498 renal. Besides, the growth in the experiment with CCRF-CEM leukemia is 79.4%; with MOLT-4 leukemia, -13.2% (active).

For the molecule `O=[N+]([O-])c1ccc(S(=O)(=O)N2CCN(C3=NS(=O)(=O)c4ccccc4N3c3ccccc3)CC2)cc1`, the growth in the experiment on HCT-15 colon is 109%; with HT29 colon, 110%; in the experiment on SNB-75 CNS, 90.2%; with SNB-19 CNS, 101%; in the experiment with U251 CNS, 101%; in the experiment with PC-3 prostate, 87.4%. For the same molecule, the growth in the experiment on SK-MEL-5 melanoma is 90.7%; in the experiment with UACC-62 melanoma, 98.2%; in the experiment with LOX IMVI melanoma it was 97.2%; with SK-MEL-28 melanoma, 135%; in the experiment with SK-MEL-2 melanoma, 61.6%; with EKVX NSCLC, 102%. Also, the growth with SN12C renal is 114%; with UO-31 renal, 76.8%; in the experiment on TK-10 renal, 118%; in the experiment on ACHN renal, 99.3%; in the experiment with CAKI-1 renal it was 84.6%; with A498 renal it was 105%. Besides, the growth is 125% in the experiment with CCRF-CEM leukemia and 94.9% in the experiment with MOLT-4 leukemia.

For `O=C1/C(=C/c2ccc(Cl)cc2)COc2ccc(O)cc21`, the growth was 29.3% in the experiment on HCT-15 colon; 15.3% in the experiment on HT29 colon; 84.5% with SNB-75 CNS; 82.1% in the experiment on SNB-19 CNS; 44.9% with U251 CNS; 69.8% with PC-3 prostate. Moreover, the growth in the experiment with SK-MEL-5 melanoma is 96.8%; with UACC-62 melanoma, 78.1%; in the experiment with LOX IMVI melanoma it was -42.6% (active); in the experiment on SK-MEL-28 melanoma, 96.8%; with SK-MEL-2 melanoma, 101%; in the experiment on EKVX NSCLC, 95.5%. The growth in the experiment on SN12C renal is 69%; in the experiment on UO-31 renal, 53.1%; in the experiment with TK-10 renal, 100%; in the experiment on ACHN renal, 80%; with CAKI-1 renal, 70.8%; in the experiment with A498 renal, 100%. The growth was -5.84% (active) in the experiment on CCRF-CEM leukemia and 14.8% in the experiment on MOLT-4 leukemia.

Consider `Cc1c(-c2nc3ccc(F)cc3c(=O)[nH]2)c2ccccc2n1C`, for which the growth in the experiment with HCT-15 colon was 22.9%; in the experiment on HT29 colon, 10.7%; with SNB-75 CNS it was -7.98% (active); with SNB-19 CNS, 29.2%; in the experiment with U251 CNS it was 27.6%; in the experiment on PC-3 prostate it was 47.1%. The growth in the experiment with SK-MEL-5 melanoma is 36.2%; in the experiment on UACC-62 melanoma it was 19.6%; in the experiment on LOX IMVI melanoma, 34.5%; in the experiment with SK-MEL-28 melanoma, 52%; in the experiment with SK-MEL-2 melanoma, 45.6%; in the experiment on EKVX NSCLC, 57.5%. The growth in the experiment with SN12C renal is 38.8%; with UO-31 renal, 53.7%; in the experiment with TK-10 renal it was 83.5%; in the experiment with ACHN renal it was 36%; in the experiment on CAKI-1 renal, 40.8%; with A498 renal, -12.8% (active). In addition, the growth was 15.6% in the experiment on CCRF-CEM leukemia and 23% in the experiment on MOLT-4 leukemia.

Consider `O=C1N[C@@H]2NC(=[N+]3CCOCC3)N[C@@H]2N1`, for which the growth in the experiment with HCT-15 colon is 104%; with HT29 colon, 110%; in the experiment with SNB-75 CNS, 94.5%; in the experiment on SNB-19 CNS it was 96%; with U251 CNS, 97.2%; with PC-3 prostate it was 106%. Further, the growth in the experiment on SK-MEL-5 melanoma is 101%; in the experiment with UACC-62 melanoma, 90.1%; in the experiment with LOX IMVI melanoma, 98.3%; with SK-MEL-28 melanoma it was 101%; in the experiment on SK-MEL-2 melanoma it was 118%; with EKVX NSCLC, 102%. Besides, the growth in the experiment with SN12C renal is 97.8%; with UO-31 renal, 87.3%; with TK-10 renal, 103%; in the experiment with ACHN renal, 104%; in the experiment on CAKI-1 renal it was 91.5%; in the experiment with A498 renal, 98.3%. The figures for the growth in the experiment on CCRF-CEM leukemia and in the experiment on MOLT-4 leukemia were 108% and 103%, respectively.

The values above are taken from PubChem BioAssay (NCI).
